From article PMC7862700, “An all-to-all approach to the identification of sequence-specific readers for epigenetic DNA modifications on cytosine”

How the values were obtained:
Assay in all cases: DAPPL (digital affinity profiling via proximity ligation, sequencing); 10 mM Tris-HCl pH 7.5, 50 mM NaCl, 1 mM DTT, 4% glycerol, room temperature, 30 min; GST-TFs on glutathione beads, 16-mer random dsDNA library, 0.1% formaldehyde crosslink after washing; high values mean tight binding
FEV = target: T1, FEV (Homo sapiens, UniProt Q99581 1-238); settings: protein: recombinant; tags: N-terminal GST; dsDNA, one strand shown
T1 sequence: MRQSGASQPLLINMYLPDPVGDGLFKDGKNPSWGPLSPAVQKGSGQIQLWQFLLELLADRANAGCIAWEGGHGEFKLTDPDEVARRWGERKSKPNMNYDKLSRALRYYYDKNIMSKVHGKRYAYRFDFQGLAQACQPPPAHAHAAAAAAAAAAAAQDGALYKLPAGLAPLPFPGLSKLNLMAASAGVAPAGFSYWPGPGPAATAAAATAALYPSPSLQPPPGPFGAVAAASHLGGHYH
Outline: (§1)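 GST fusions of human transcription factors were expressed in yeast and captured with glutathione beads. Once given DNA barcodes and pooled alongside a tag-only sample, they were incubated for 30 min at room temperature with 200 nmole of a random double-stranded 16-mer DNA library in Tris/NaCl/DTT/glycerol buffer, then washed, crosslinked (0.1% formaldehyde), proximity-ligated, PCR-amplified and sequenced on an Illumina NextSeq500. The binding signal of each hexamer is its read frequency for a factor divided by its frequency for the tag-only sample.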

ETV5 = ETV5 (Homo sapiens, UniProt P41161 1-510); settings: protein: recombinant; tags: N-terminal GST; dsDNA, one strand shown
Outline: as §1

HSF1 = HSF1 (Homo sapiens, UniProt Q00613 1-529); settings: protein: recombinant; tags: N-terminal GST; chain copies: 3; dsDNA, one strand shown
Outline: as §1

SPIC = target: T2, SPIC (Homo sapiens, UniProt Q8N5J4 1-248); settings: protein: recombinant; tags: N-terminal GST; dsDNA, one strand shown
T2 sequence: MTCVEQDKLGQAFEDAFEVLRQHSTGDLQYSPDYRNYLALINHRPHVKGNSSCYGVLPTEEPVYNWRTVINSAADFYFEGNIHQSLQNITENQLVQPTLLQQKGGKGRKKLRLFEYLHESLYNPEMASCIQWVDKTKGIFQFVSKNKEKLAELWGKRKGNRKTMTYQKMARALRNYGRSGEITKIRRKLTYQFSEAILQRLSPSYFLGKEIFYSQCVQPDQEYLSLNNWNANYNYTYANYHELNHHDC
Outline: as §1

ELF4 = ELF4 (Homo sapiens, UniProt Q99607 1-663); settings: protein: recombinant; tags: N-terminal GST; dsDNA, one strand shown
Outline: as §1

ELK4 = target: T3, ELK4 (Homo sapiens, UniProt P28324-2 1-405); settings: protein: recombinant; tags: N-terminal GST; dsDNA, one strand shown
T3 sequence: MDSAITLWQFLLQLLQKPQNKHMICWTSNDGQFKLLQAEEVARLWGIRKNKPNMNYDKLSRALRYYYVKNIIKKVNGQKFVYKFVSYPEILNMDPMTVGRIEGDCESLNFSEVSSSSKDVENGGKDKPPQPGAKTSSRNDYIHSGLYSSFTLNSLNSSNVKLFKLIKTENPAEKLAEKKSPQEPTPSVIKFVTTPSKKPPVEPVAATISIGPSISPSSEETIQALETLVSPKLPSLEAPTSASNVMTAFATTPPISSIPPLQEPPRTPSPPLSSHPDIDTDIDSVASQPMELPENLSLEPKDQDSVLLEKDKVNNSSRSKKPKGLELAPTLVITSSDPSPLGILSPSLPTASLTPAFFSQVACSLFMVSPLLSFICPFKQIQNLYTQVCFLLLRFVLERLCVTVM
Outline: as §1

ELF3 = target: T4, ELF3 (Homo sapiens, UniProt P78545 1-371); settings: protein: recombinant; tags: N-terminal GST; dsDNA, one strand shown
T4 sequence: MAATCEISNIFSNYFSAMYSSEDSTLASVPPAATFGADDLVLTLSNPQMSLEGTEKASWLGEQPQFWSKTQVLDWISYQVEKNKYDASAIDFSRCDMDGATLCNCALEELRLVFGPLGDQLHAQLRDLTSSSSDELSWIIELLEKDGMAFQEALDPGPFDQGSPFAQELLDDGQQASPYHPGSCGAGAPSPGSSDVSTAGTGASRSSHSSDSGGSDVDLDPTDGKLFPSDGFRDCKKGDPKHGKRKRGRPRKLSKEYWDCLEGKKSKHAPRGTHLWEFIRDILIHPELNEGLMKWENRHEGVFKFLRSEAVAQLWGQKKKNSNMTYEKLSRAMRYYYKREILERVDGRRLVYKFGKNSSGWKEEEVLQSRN
Outline: as §1

CRX = CRX (Homo sapiens, UniProt O43186 1-299); settings: protein: recombinant; tags: N-terminal GST; dsDNA, one strand shown
Outline: as §1

ETV1 = ETV1 (Homo sapiens, UniProt P50549 1-477); settings: protein: recombinant; tags: N-terminal GST; dsDNA, one strand shown
Outline: as §1

ERF = target: T5, ERF (Homo sapiens, UniProt P50548 1-548); settings: protein: recombinant; tags: N-terminal GST; dsDNA, one strand shown
T5 sequence: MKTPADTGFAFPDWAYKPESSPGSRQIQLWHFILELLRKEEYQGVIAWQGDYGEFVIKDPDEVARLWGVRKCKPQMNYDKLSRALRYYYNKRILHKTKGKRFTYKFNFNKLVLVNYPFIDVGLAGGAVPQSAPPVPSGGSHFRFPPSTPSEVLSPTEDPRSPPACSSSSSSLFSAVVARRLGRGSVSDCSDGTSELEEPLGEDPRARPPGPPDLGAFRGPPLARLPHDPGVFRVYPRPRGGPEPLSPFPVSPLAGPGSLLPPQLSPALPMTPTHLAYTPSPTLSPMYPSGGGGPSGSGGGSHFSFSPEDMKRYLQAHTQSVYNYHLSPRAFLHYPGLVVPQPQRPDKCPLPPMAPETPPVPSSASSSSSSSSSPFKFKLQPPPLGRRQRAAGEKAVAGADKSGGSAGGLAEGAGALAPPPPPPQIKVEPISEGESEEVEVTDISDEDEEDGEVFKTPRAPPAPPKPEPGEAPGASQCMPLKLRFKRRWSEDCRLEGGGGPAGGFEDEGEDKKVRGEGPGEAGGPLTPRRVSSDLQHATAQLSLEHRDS
Outline: as §1

ETV3L = target: T6, ETV3L (Homo sapiens, UniProt Q6ZN32 1-361); settings: protein: recombinant; tags: N-terminal GST; dsDNA, one strand shown
T6 sequence: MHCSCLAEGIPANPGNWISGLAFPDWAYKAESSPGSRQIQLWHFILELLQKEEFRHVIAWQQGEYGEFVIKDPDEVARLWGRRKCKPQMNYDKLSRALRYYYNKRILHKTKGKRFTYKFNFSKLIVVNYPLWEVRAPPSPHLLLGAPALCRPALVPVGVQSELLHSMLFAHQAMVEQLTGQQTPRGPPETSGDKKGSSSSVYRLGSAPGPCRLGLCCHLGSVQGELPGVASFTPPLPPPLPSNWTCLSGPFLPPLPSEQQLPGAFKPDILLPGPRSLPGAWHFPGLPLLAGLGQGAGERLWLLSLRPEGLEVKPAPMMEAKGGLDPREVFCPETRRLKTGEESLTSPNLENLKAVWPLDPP
Outline: as §1

ETS2 = target: T7, ETS2 (Homo sapiens, UniProt P15036 1-469); settings: protein: recombinant; tags: N-terminal GST; dsDNA, one strand shown
T7 sequence: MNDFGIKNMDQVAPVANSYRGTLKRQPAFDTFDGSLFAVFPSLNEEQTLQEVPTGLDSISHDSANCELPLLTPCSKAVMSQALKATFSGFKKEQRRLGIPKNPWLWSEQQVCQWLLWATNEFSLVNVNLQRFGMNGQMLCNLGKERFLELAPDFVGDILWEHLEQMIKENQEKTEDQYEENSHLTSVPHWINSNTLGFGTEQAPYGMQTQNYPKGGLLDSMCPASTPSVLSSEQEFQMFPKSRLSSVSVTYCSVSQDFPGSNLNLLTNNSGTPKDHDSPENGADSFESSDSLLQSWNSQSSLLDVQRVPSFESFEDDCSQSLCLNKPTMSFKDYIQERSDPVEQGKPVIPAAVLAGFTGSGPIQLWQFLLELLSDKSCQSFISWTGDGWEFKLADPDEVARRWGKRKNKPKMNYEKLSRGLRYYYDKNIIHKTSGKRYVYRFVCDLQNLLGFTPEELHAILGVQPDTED
Outline: as §1

SPDEF = target: T8, SPDEF (Homo sapiens, UniProt O95238 1-335); settings: protein: recombinant; tags: N-terminal GST; dsDNA, one strand shown
T8 sequence: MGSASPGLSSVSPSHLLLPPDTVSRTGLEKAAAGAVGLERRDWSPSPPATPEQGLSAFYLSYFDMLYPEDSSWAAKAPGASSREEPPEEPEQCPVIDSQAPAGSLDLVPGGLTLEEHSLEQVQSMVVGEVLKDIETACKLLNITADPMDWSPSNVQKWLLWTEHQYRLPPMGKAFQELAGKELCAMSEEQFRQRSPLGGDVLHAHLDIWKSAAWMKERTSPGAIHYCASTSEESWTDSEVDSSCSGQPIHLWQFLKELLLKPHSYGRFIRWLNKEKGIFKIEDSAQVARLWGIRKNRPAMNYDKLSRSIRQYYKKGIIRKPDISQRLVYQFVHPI
Outline: as §1

ETV7 = target: T9, ETV7 (Homo sapiens, UniProt Q9Y603 1-341); settings: protein: recombinant; tags: N-terminal GST; dsDNA, one strand shown
T9 sequence: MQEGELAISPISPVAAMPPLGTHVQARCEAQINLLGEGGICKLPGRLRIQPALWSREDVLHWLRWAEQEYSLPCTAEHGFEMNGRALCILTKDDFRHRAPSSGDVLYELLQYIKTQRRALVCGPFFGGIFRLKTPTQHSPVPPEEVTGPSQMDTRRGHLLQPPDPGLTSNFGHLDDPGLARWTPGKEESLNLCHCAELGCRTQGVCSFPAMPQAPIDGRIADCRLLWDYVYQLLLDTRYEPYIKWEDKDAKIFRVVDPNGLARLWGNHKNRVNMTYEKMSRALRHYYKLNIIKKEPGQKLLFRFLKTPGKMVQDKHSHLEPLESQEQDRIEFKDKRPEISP
Outline: as §1

ELF5 = target: T10, ELF5 (Homo sapiens, UniProt Q9UKW6-2 1-255); settings: protein: recombinant; tags: N-terminal GST; dsDNA, one strand shown
T10 sequence: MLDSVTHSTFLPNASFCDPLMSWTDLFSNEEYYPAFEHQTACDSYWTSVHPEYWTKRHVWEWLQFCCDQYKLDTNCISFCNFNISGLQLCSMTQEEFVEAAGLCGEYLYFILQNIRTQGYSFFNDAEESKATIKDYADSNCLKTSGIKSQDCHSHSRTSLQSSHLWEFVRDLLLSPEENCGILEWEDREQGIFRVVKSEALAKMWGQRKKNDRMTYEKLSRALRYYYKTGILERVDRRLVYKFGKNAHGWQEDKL
Outline: as §1

ETV3 = target: T11, ETV3 (Homo sapiens, UniProt P41162-2 1-143); settings: protein: recombinant; tags: N-terminal GST; dsDNA, one strand shown
T11 sequence: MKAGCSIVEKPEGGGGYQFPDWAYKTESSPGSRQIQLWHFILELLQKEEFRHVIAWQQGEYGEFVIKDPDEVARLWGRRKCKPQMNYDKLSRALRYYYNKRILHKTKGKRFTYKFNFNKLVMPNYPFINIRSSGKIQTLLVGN
Outline: as §1

ETV6 = ETV6 (Homo sapiens, UniProt P41212 1-452); settings: protein: recombinant; tags: N-terminal GST; dsDNA, one strand shown
Outline: as §1

Sequence of ETV5 (P41161 whole entry): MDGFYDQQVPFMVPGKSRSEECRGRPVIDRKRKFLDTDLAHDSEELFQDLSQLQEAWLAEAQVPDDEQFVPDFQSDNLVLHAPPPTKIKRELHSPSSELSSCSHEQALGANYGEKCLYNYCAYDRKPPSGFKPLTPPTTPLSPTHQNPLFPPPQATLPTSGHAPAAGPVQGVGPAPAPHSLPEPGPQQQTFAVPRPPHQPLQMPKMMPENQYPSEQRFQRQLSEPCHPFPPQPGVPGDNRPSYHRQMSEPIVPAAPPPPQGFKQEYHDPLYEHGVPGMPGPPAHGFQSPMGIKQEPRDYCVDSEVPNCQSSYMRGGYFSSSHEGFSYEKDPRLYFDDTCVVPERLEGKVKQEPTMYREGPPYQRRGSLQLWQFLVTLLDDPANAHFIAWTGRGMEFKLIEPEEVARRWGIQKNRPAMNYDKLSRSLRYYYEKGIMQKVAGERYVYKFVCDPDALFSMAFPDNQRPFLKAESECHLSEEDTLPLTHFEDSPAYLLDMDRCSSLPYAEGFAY
Sequence of ETV6 (P41212 whole entry): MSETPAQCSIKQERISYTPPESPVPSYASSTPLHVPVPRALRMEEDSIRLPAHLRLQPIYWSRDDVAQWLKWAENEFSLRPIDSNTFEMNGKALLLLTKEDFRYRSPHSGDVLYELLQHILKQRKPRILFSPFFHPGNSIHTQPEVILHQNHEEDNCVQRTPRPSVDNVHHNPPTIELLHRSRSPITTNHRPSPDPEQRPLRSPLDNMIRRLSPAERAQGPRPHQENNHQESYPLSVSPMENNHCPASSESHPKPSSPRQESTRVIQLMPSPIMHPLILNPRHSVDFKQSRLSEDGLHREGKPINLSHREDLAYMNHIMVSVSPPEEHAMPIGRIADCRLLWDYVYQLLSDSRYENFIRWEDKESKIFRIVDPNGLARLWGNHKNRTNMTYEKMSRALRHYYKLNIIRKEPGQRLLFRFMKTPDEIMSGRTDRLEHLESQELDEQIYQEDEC
Sequence of HSF1 (Q00613 whole entry): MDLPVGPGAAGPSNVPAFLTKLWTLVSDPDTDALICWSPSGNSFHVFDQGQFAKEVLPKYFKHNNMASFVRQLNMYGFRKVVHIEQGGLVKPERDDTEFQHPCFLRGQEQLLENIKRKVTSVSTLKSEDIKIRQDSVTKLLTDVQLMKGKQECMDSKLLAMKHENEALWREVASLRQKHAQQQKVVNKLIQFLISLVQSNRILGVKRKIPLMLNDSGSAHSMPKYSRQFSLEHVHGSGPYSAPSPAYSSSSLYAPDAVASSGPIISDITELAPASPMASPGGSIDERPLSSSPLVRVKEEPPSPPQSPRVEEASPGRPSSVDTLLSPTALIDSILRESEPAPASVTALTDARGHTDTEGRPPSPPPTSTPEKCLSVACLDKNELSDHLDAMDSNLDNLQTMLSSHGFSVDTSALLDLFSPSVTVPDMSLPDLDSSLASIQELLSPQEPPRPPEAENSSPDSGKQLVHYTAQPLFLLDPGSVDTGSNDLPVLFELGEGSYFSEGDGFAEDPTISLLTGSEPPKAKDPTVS
Sequence of ELF4 (Q99607 whole entry): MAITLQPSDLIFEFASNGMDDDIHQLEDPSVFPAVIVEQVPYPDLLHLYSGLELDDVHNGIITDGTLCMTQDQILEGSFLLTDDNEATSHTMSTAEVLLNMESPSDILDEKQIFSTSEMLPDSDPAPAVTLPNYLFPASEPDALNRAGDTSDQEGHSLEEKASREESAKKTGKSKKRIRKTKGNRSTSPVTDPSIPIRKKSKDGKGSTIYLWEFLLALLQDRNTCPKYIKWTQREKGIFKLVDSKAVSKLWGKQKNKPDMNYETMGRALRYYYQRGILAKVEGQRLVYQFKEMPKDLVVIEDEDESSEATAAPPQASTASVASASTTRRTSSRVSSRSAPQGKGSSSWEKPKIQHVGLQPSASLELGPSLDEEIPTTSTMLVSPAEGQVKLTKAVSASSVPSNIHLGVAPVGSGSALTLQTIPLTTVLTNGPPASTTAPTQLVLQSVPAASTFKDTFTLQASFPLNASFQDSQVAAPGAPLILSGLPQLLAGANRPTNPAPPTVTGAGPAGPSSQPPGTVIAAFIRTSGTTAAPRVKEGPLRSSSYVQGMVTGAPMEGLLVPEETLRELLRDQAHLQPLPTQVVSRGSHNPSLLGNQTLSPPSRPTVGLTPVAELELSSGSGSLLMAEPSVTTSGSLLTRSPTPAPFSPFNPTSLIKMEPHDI
Sequence of CRX (O43186 whole entry): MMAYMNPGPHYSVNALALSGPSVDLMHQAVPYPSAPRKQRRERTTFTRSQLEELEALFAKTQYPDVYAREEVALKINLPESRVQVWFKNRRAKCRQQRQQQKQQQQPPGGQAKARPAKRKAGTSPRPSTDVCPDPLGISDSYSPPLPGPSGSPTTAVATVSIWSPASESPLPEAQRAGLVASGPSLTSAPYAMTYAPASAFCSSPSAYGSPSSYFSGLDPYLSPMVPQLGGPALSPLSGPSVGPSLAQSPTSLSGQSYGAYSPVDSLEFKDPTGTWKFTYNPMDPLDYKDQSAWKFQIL
Sequence of ETV1 (P50549 whole entry): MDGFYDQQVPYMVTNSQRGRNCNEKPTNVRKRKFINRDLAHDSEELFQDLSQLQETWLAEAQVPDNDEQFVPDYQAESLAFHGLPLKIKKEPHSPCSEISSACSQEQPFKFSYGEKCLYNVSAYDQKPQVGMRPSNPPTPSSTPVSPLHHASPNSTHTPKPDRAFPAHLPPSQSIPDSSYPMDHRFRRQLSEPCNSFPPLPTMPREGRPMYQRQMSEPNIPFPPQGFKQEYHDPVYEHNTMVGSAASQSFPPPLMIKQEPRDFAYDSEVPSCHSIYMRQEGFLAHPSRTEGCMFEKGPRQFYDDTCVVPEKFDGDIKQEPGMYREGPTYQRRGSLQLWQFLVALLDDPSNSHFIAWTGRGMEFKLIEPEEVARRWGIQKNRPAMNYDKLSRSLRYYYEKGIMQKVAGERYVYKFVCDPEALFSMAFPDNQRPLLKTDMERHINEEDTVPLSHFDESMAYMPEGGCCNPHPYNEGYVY

Sequence	binding signal (FEV)	binding signal (ETV5)	binding signal (HSF1)	binding signal (SPIC)	binding signal (ELF4)	binding signal (ELK4)	binding signal (ELF3)	binding signal (CRX)	binding signal (ETV1)	binding signal (ERF)	binding signal (ETV3L)	binding signal (ETS2)	binding signal (SPDEF)	binding signal (ETV7)	binding signal (ELF5)	binding signal (ETV3)	binding signal (ETV6)
GTTTAT	1.02 fold enrichment (6-mer frequency, TF over GST control)	1.07 fold enrichment (6-mer frequency, TF over GST control)	1.14 fold enrichment (6-mer frequency, TF over GST control)	1.12 fold enrichment (6-mer frequency, TF over GST control)	1.07 fold enrichment (6-mer frequency, TF over GST control)	1.05 fold enrichment (6-mer frequency, TF over GST control)	1.27 fold enrichment (6-mer frequency, TF over GST control)	1.33 fold enrichment (6-mer frequency, TF over GST control)	1.03 fold enrichment (6-mer frequency, TF over GST control)	1.17 fold enrichment (6-mer frequency, TF over GST control)	1.26 fold enrichment (6-mer frequency, TF over GST control)	1.1 fold enrichment (6-mer frequency, TF over GST control)	1.11 fold enrichment (6-mer frequency, TF over GST control)	1.19 fold enrichment (6-mer frequency, TF over GST control)	1.14 fold enrichment (6-mer frequency, TF over GST control)	1.1 fold enrichment (6-mer frequency, TF over GST control)	1.18 fold enrichment (6-mer frequency, TF over GST control)
TAGCGA	–	1.08 fold enrichment (6-mer frequency, TF over GST control)	1.22 fold enrichment (6-mer frequency, TF over GST control)	1.08 fold enrichment (6-mer frequency, TF over GST control)	1.04 fold enrichment (6-mer frequency, TF over GST control)	1.05 fold enrichment (6-mer frequency, TF over GST control)	1.2 fold enrichment (6-mer frequency, TF over GST control)	1.24 fold enrichment (6-mer frequency, TF over GST control)	1.07 fold enrichment (6-mer frequency, TF over GST control)	1.19 fold enrichment (6-mer frequency, TF over GST control)	1.02 fold enrichment (6-mer frequency, TF over GST control)	1.01 fold enrichment (6-mer frequency, TF over GST control)	1.02 fold enrichment (6-mer frequency, TF over GST control)	–	–	–	1 fold enrichment (6-mer frequency, TF over GST control)
AACCCA	1.03 fold enrichment (6-mer frequency, TF over GST control)	1.05 fold enrichment (6-mer frequency, TF over GST control)	1 fold enrichment (6-mer frequency, TF over GST control)	1.1 fold enrichment (6-mer frequency, TF over GST control)	1.1 fold enrichment (6-mer frequency, TF over GST control)	1.08 fold enrichment (6-mer frequency, TF over GST control)	1.04 fold enrichment (6-mer frequency, TF over GST control)	–	–	1.1 fold enrichment (6-mer frequency, TF over GST control)	1.06 fold enrichment (6-mer frequency, TF over GST control)	1.04 fold enrichment (6-mer frequency, TF over GST control)	–	1.14 fold enrichment (6-mer frequency, TF over GST control)	1.05 fold enrichment (6-mer frequency, TF over GST control)	–	1.09 fold enrichment (6-mer frequency, TF over GST control)
